From the supplement of paper PMC10681739 come the findings set out here.
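Throughout, for RUNX1 binding intensity (PBM fluorescence), RUNX1 alone: Full-length recombinant human RUNX1 bound to double-stranded 36-bp genomic probes on a high-density microarray, scored as Alexa488 fluorescence per spot via anti-RUNX1 antibody, median of four replicate spots.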

Chain of RUNX1 (Q01196 whole entry): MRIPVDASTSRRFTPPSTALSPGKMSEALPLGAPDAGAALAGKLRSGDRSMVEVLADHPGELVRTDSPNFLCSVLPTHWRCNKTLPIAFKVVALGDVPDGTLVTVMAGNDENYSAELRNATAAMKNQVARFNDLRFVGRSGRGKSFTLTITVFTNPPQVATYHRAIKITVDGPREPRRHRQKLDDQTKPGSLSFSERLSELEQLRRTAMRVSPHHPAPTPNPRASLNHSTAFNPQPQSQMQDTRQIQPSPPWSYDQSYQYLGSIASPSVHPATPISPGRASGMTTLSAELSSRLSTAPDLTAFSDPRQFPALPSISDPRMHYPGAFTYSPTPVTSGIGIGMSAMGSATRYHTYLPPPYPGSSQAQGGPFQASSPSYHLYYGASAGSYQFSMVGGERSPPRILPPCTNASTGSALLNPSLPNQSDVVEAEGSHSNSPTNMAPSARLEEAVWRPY

One test has as its target T1, ETS1 (UniProt P14921).
T1 sequence: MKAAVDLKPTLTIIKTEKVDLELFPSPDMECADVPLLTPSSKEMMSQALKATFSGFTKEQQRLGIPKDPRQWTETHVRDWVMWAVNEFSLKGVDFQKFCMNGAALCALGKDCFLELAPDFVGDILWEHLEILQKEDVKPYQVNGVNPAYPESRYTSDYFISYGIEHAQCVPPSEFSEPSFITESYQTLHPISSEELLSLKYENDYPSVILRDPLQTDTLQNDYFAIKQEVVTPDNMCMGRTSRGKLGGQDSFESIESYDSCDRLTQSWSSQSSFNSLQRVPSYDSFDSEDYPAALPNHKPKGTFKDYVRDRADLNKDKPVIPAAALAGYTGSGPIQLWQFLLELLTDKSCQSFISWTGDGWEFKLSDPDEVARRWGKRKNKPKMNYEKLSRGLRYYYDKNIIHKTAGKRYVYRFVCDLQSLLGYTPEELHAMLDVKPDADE
The test can be described thus: ETS1 binding intensity (PBM fluorescence), ETS1 alone (arbitrary fluorescence units); higher = stronger binding. As to conditions: ETS1 concentration 1 nM; RUNX1 concentration 0 nM.
As to CCCGCGACACAAGGCGGATGTGGTACCCTCACTTGT, the ETS1 binding intensity was found to be 3250.
Still for that read-out and setting: the result for CATACAGGATGCTGGGGTATGTAAAACAAACCACGG reads 708; that for GCTCCTCCCGGATATAAAGCCCCAAACCACGCCACT, 724.
Still for that read-out and setting: the result for CATGGTTGTTATTTCCTCACCACAATATGTGACATT reads 386; that for AACTGTCTCTACCCAGGAAGTGGTTTTATTTAAAAG, 5160.
In turn, ACAGGAAATGTTAGAGGTTGAGTTAGCGGTTATGAG gave an ETS1 binding intensity of 1620.
As to CTCCCACATCCGAAGCGGCGCAACCCACAACAGCCT, the ETS1 binding intensity came out at 445.
On the same count and under the same terms, the result for GCTGCTTCCGGCCGCTGGTCGCAGGGCTGCGGGACT reads 865; that for AGTAGGATGGGAGGAAGTGGTTTGTAAGAGGAGGAC, 1780.
Same read-out and setting: the result for GGGGCCTCTGCTACTTCCTAGACCGCAAAATGGAGA reads 413; that for CCCACTGATAAGACAGGATGTGGTAAAGAAGCCAGC, 5700; that for TGAGTCACAGAGACAGGATGTGGTGCAGGGGGTATT, 7580.
GTTATTCTCCCCTTCCTGTGGTGTGTTTTGATGGTA had an ETS1 binding intensity of 702.
Still for that read-out and setting: next, GAGCAAACGGAGGCAGGAAGTGGTTATGTAACTTCA: 7030.
On the same count and under the same terms, next, TGACAGACCCGGAAATAAGAGGAGACCACACACTTG: 1900; GAGGACGCGGAAGTCCTTCTTGCGGGGCGGAGCTAG: 891; GGGCGGAAGTGCGTCACTATGTCCGACCCGCAGTGC: 1630.
Still for that read-out and setting: the result for AGCTGTTTGGTCACAGGATGTGGTTATTAGAATAGG reads 4800; that for GCGAAAAACGCGGAAATGCGGTGGCGGCGGCCCGCT, 885.
For GAGAGGAGGATGTTGTCAGATACCCACAAATGAGAA, the ETS1 binding intensity was 566.
On the same count and under the same terms, the result for GACCAATGTAAACAAGGATGTGGGTTCTCCGGGCAC reads 929.
Still for that read-out and setting: the result for GGCGCGGGCTGCTTCCGGTCTGCGGGCCTGAGGAGG reads 5650.
Sequence CAGAGGACAGGATGCCAACCCCAAAACCGCAGCGAC showed an ETS1 binding intensity of 733.
The sequence CCAGTACCCCACTTCCTGACCAAACCACAAAGGTCA returned an ETS1 binding intensity of 635.
Regarding AACCAATCGAGCGGAGGAAACCGCGGCGTTAGCGTG, the ETS1 binding intensity worked out at 568.
Same read-out and setting: next, GGAGCAAGGATGACAGGATGTGGCTTAGGGGGAGGC: 5020; TCCCTAAGTCACATCCTGTGGGCAAAGGCCCTAGCA: 880; TTATTTCCGGTGTTGATCTTTTTAGTGGTACCAGGC: 3400.
On the same count and under the same terms, next, AGCGGCCGAAGGAAGTGACGTTTGCGGCAGTAAGGC: 997.
Still for that read-out and setting: the result for GTGGCGGGGCGGAAGTTCACATGTGTGGTATGTAGA reads 2720.
Sequence CAGCCGACTTCCGGGGTGGGGCTTGCTGCCGCAGAG showed an ETS1 binding intensity of 1760.
Still for that read-out and setting: next, AGGGAGCCCTCCATTTCCTGCCCACATTTGTCACCT: 2360; ACCATCCTGTAGTCTGTTAAGTGAGCAACCGCATTA: 447; AGCGGCCTGGGAGGAGGATGTGGTTACGTGGAGACC: 1120.
The same measure, in the same setting: the result for GAAGGTTGTAGAGGAAGTGGTTTGTTCTTCCTCCTG reads 2670.
Same read-out and setting: the result for CCCTGAGCACTTCCCCGTAAGGCTGCGGTGCACGGG reads 337.
The sequence ACAGTCGCACCGGAAGCTGCCCGCGGTGTTGACACA gave an ETS1 binding intensity of 8580.
On the same count and under the same terms, the result for ATTCCTAGAGAGGAAATGCGGGCTCAGGGTGTCGGC reads 1550; that for AAATATAGTGCTAAAGGAAGTGGTTTTCATGCAACT, 2380; that for ACCTCATCCTGCTGTTCTTGTGTGTGGTTGAGCAGT, 453.

The target in another test is RUNX1 (UniProt Q01196). In words: RUNX1 binding intensity (PBM fluorescence), RUNX1 alone (arbitrary fluorescence units); higher = stronger binding. As to conditions: RUNX1 concentration 2 nM; ETS1 concentration 0 nM. On the procedure:
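Cooperative gcPBM on 36-bp genomic probes with neighbouring ETS1 and RUNX1 sites. Recombinant human RUNX1 (2 nM) was incubated alone or with ETS1 (25 nM) and detected with anti-RUNX1 antibody plus Alexa488 secondary. Values are medians over 4 replicate spots; the RUNX1+ETS1 data were normalised to the RUNX1-only data. The probes sit in constant array flanks that are not printed.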
CCCGCGACACAAGGCGGATGTGGTACCCTCACTTGT had an RUNX1 binding intensity of 820.
In turn, CATACAGGATGCTGGGGTATGTAAAACAAACCACGG showed an RUNX1 binding intensity of 775.
Sequence GCTCCTCCCGGATATAAAGCCCCAAACCACGCCACT returned an RUNX1 binding intensity of 1140.
The same measure, in the same setting: the result for CATGGTTGTTATTTCCTCACCACAATATGTGACATT reads 1200; that for AACTGTCTCTACCCAGGAAGTGGTTTTATTTAAAAG, 1020.
Still for that read-out and setting: the result for ACAGGAAATGTTAGAGGTTGAGTTAGCGGTTATGAG reads 833.
Sequence CTCCCACATCCGAAGCGGCGCAACCCACAACAGCCT displayed an RUNX1 binding intensity of 1120.
Still for that read-out and setting: next, GCTGCTTCCGGCCGCTGGTCGCAGGGCTGCGGGACT: 677; AGTAGGATGGGAGGAAGTGGTTTGTAAGAGGAGGAC: 769.
Still for that read-out and setting: the result for GGGGCCTCTGCTACTTCCTAGACCGCAAAATGGAGA reads 5260.
Same read-out and setting: next, CCCACTGATAAGACAGGATGTGGTAAAGAAGCCAGC: 776; TGAGTCACAGAGACAGGATGTGGTGCAGGGGGTATT: 718.
As for GTTATTCTCCCCTTCCTGTGGTGTGTTTTGATGGTA, the RUNX1 binding intensity amounted to 1120.
GAGCAAACGGAGGCAGGAAGTGGTTATGTAACTTCA had an RUNX1 binding intensity of 810.
Still for that read-out and setting: the result for TGACAGACCCGGAAATAAGAGGAGACCACACACTTG reads 894; that for GAGGACGCGGAAGTCCTTCTTGCGGGGCGGAGCTAG, 664; that for GGGCGGAAGTGCGTCACTATGTCCGACCCGCAGTGC, 706.
The same measure, in the same setting: the result for AGCTGTTTGGTCACAGGATGTGGTTATTAGAATAGG reads 894; that for GCGAAAAACGCGGAAATGCGGTGGCGGCGGCCCGCT, 721.
Sequence GAGAGGAGGATGTTGTCAGATACCCACAAATGAGAA yielded an RUNX1 binding intensity of 812.
Still for that read-out and setting: the result for GACCAATGTAAACAAGGATGTGGGTTCTCCGGGCAC reads 706.
On the same count and under the same terms, next, GGCGCGGGCTGCTTCCGGTCTGCGGGCCTGAGGAGG: 672; CAGAGGACAGGATGCCAACCCCAAAACCGCAGCGAC: 4020; CCAGTACCCCACTTCCTGACCAAACCACAAAGGTCA: 2980.
Sequence AACCAATCGAGCGGAGGAAACCGCGGCGTTAGCGTG returned an RUNX1 binding intensity of 864.
The same measure, in the same setting: next, GGAGCAAGGATGACAGGATGTGGCTTAGGGGGAGGC: 708.
Same read-out and setting: next, TCCCTAAGTCACATCCTGTGGGCAAAGGCCCTAGCA: 769; TTATTTCCGGTGTTGATCTTTTTAGTGGTACCAGGC: 1070.
Same read-out and setting: next, AGCGGCCGAAGGAAGTGACGTTTGCGGCAGTAAGGC: 1130; GTGGCGGGGCGGAAGTTCACATGTGTGGTATGTAGA: 940.
As for CAGCCGACTTCCGGGGTGGGGCTTGCTGCCGCAGAG, the RUNX1 binding intensity came to 774.
On the same count and under the same terms, next, AGGGAGCCCTCCATTTCCTGCCCACATTTGTCACCT: 1240; ACCATCCTGTAGTCTGTTAAGTGAGCAACCGCATTA: 1130.
On to AGCGGCCTGGGAGGAGGATGTGGTTACGTGGAGACC, for which the RUNX1 binding intensity is 996.
On the same count and under the same terms, next, GAAGGTTGTAGAGGAAGTGGTTTGTTCTTCCTCCTG: 837.
CCCTGAGCACTTCCCCGTAAGGCTGCGGTGCACGGG came in with an RUNX1 binding intensity of 871.
For ACAGTCGCACCGGAAGCTGCCCGCGGTGTTGACACA, the RUNX1 binding intensity stood at 700.
Same read-out and setting: the result for ATTCCTAGAGAGGAAATGCGGGCTCAGGGTGTCGGC reads 754; that for AAATATAGTGCTAAAGGAAGTGGTTTTCATGCAACT, 670.
Same read-out and setting: the result for ACCTCATCCTGCTGTTCTTGTGTGTGGTTGAGCAGT reads 944.
